Shown are actives, neighbours in structure and some others; about 11% of the full set was active somewhere.
Pf growth 96h: P. falciparum growth inhibition at 96 hour, primary screen for plastid delayed-death inhibitors; P. falciparum luciferase reporter growth, 96 h; Potency, µM (series often up to 28.7 µM), inactives show at the top dose activity change, negative = inhibition, hits mostly inhibitors; 320,000 tested, 6.9% active; also: potency is read from the fitted curve at half-maximal effect; % is scaled to controls: 0 for no effect and ±100 for the full control effect
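Erythrocytes infected with luciferase-expressing P. falciparum were dispensed at 2% hematocrit and 0.05% parasitemia (final), then incubated with compounds 96 hours at 37 C in 5% CO2. Luminescence after detection reagent addition reported growth.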
HCV inhibitor: inhibitors of hepatitis C virus infection | Potency, µM (top dose mostly 41.8 µM), for the others: at the top dose activity change, negative = inhibition, actives largely listed as inhibitors | 340,000 tested, 3.4% active | AID 651820 | Huh7.5.1 HCVcc-Cre infection, luciferase reporter, 44 h; also: potency is read from the fitted curve at half-maximal effect; % is scaled to controls: 0 for no effect and ±100 for the full control effect
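Compounds are dispensed onto cells plated 4 h earlier at 1,000 per well, with HCVcc-Cre virus (about 0.5 moi) added next. Following 44 h of culture, luminescent signal is measured for 15 sec after 15 min with substrate at room temperature.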
Vaccinia mCherry: vaccinia inhibition (mCherry reporter) | Vaccinia virus mCherry reporter infection, fluorescence | Potency, µM (titrated, usually from 36.5 µM), for the others: top-dose activity change, negative = inhibition, hits mostly inhibitors | 310,000 tested, 0.63% active | AID 720579; calls by dose curve; tested in A549 cells; also: potency is read from the fitted curve at half-maximal effect; % is scaled to controls: 0 for no effect and ±100 for the full control effect; nearly all actives have a fitted effect of over 35% in size
VACV Venus inh: inhibitors of vaccinia virus (Venus reporter) | Vaccinia virus Venus reporter expression, fluorescence | Potency, µM (doses to about 36.5 µM), for the others: at the top dose activity change, negative = inhibition, usual class: inhibitors | 330,000 tested, 0.46% active | AID 720580; calls by dose curve; tested in A549 cells; also: potency is read from the fitted curve at half-maximal effect; % is scaled to controls: 0 for no effect and ±100 for the full control effect; nearly all actives have a fitted effect of over 30% in size
NS1 function inh: inhibitors of influenza NS1 protein function; Potency, µM (series often up to 46.1 µM), for the others: top-dose activity, positive = more growth; 270,000 tested, 0.4% active; AID 2326; calls by dose curve; also: potency is read from the fitted curve at half-maximal effect; actives are rising curves; nearly all actives have a fitted effect of over 50% in size
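S. cerevisiae expressing influenza A NS1, grown in glucose, washed, then diluted 1:100 into pH 6.0 -URA galactose medium with 23 nl compound. Growth recovery read as OD600; NS1-free strain serves as control.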
Pf growth 48h: inhibits P. falciparum growth in the first generation, 48 h. Potency, µM (highest dose often 28.7 µM), for the others: at the top dose activity change, negative = inhibition, actives largely listed as inhibitors. 310,000 tested, 5.9% active. P. falciparum luciferase growth in erythrocytes, 48 h; also: potency is read from the fitted curve at half-maximal effect; % is scaled to controls: 0 for no effect and ±100 for the full control effect
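Growth was read as firefly luciferase luminescence after a 48 h, 37 C, 5% CO2 exposure of compounds to reporter-bearing P. falciparum cultures (0.1% parasitemia, 2% hematocrit final) in Albumax-supplemented RPMI 1640.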
Flu NS1 inh: validation of influenza NS1 protein function inhibitors; shares compounds with NS1 function inh; influenza NS1 function cell assay, 15-point titration; activity change, negative = inhibition, % at 32.9 µM; 1,400 tested, under 10 active; calls by dose curve; also: 0% is about no effect
PR8 titer: influenza NS1 inhibitors: inhibition of influenza A/PR/8/34 replication | shares compounds with NS1 function inh | MDCK infected influenza A/PR/8/34, virus titer TCID50; hits give low values | virus titer (log TCID50), log10 TCID50 at 5 µM | 95 tested, 30% active | AID 504647; call rule not given here
An asterisk follows results filed as active; i = inactive; ? = inconclusive; . = no result given; [ ] = remark or other dose. Unless noted, calls follow the shape of the dose curve; as a rule, active = well fitted inhibition curve with a large enough effect; inconclusive = small, poorly fitted or top-dose-only effect, or another doubt; inactive = no such curve, though single readings can be large or run the other way.

SMILES | Pf growth 96h | HCV inhibitor | Vaccinia mCherry | VACV Venus inh | NS1 function inh | Pf growth 48h | Flu NS1 inh | others
COC(=O)c1c(NC(=O)CN2CCCC(C)C2)c2c(C)cccc2n1C (stereo unspecified) | . | -18% | . | ? | 5µM* | . | -19
CCCCNC(=S)NCc1ccc2[nH]c(C)cc2c1 | 1% | ? | i | -2% | 1.4µM* | -14% | -6
COc1ccc(C(=O)Nc2nc3c(s2)CCCC3)cc1S(=O)(=O)N1CCCc2ccccc21 | 10µM* | ? | 11µM* | 2% | 13µM* | 13µM* | -5
Cc1[nH]nc2c1C(c1ccc(O)cc1)C1=C(CC(C)(C)CC1=O)N2 (stereo unspecified) | ? | 32% | -17% | -24% | 2% | -10% | .
COc1ccccc1NCC(=O)Nc1cc(S(=O)(=O)N2CCOCC2)ccc1N1CCOCC1 | ? | 6% | -22% | -11% | -1% | ? | .
COc1ccc(/C=C2/C(=O)N(c3c(F)c(F)c(F)c(F)c3F)N=C2C)cc1 | ? | 9% | . | . | 11µM* | 7% | 12
C/C(=N\NC(=S)Nc1ccccc1C)C1Cc2ccccc2C(=O)O1 (stereo unspecified) | 12% | 8% | ? | -6% | 0% | ? | .
COc1ccc(OCCN(C)Cc2ccccc2)cc1 | -46% | 9% | . | . | ? | 28% | .
Cc1ccc(NC(=O)c2cc(NC(=O)C3CC=CCC3C(=O)O)ccc2N2CCOCC2)cc1 (stereo unspecified) | 11% | 9% | . | -2% | 7.9µM* | -2% | 23
Cc1cc(C)n2c(SCC(=O)N3CCN(S(=O)(=O)c4ccc(Cl)cc4)CC3)nnc2n1 | ? | 1% | -14% | -15% | 10µM* | ? | 0
C[C@]12Cc3cn4c(nc3C=C1CCC1C2CC[C@@]2(C)[C@H]1CC[C@@]2(O)C#N)nc1ccccc14 (stereo partly specified) | . | . | . | . | 40µM* | . | ?
COc1ccccc1CN1C[C@@H]2C[C@@H](c3ccccc3C)N3CCC[C@@]23C1=O | 207% | ? | -8% | -16% | 1% | ? | .
Cc1ccc(C(C)C)c(OCCN)c1 | 88% | -11% | i | -12% | 5% | -12% | .
CC(NCc1ccc(S(N)(=O)=O)cc1)C(=O)N1c2ccccc2CC1C (stereo unspecified) | -16% | 2% | -11% | -9% | 7.9µM* | -5% | 3
NNC(=O)c1oc2nc(-c3ccccc3)cc(-c3ccccc3)c2c1N | ? | 1% | -20% | -9% | 10µM* | . | 23
COc1ccc(-n2c(Cc3cccn3C)nnc2SCC(=O)Nc2ccc(F)cc2)cc1 | ? | -15% | . | . | ? | ? | 8
CN(C)c1ccc(/C=C/c2cc[n+]([O-])c3ccccc23)cc1 | . | . | 32% | -7% | . | . | .
CC1CCN(S(=O)(=O)c2cccc(C(=O)N3CCN(c4ccc(F)cc4)CC3)c2)CC1 | ? | ? | ? | ? | -12% | ? | .
Cc1ccc(N2C(=O)CC(=O)NC2=O)cc1Cl | ? | 2% | i | -3% | 10µM* | 9% | 20
CCc1nnc(NS(=O)(=O)c2ccc(NC(=O)c3cc4ccccc4oc3=O)cc2)s1 | -10% | -3% | . | . | 4% | 4% | .
COc1ccc(-n2c(SCC(=O)N3CCCCC3)nc(O)cc2=O)cc1 | -2% | 8% | -10% | -1% | 11µM* | ? | ? | PR8 titer=8.5
COc1cc(S(=O)(=O)Nc2ccccc2)ccc1N=Cc1c(C)[nH]n(-c2ccc(C)cc2)c1=O | 24% | -11% | . | . | 8% | -19% | .
CCCCNC(=O)CN(c1cc(C(F)(F)F)ccc1Cl)S(C)(=O)=O | ? | 5% | -13% | -1% | 1µM* | 21% | -4 | PR8 titer=8
